According to PubChem BioAssay (NCI):
Several values for one entry are separate records, joined by “and”; a condition that tells them apart may be missing. Equal values may be shown once. The panel holds about 79,000 compounds, 15% with a hit somewhere; the sample as a whole holds those more often. Where a structure was tested more than once in an assay, its records may differ in their call. Activity calls are given as the source filed them. Rule as the data show it: active = growth inhibition above about 70%; inactive = the rest.

Tests used:
[1] = NCI Yeast Anticancer Drug Screen. Data for the rad50 strain (AID 155);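 also: 0% = growth of vehicle-only cultures of the same strain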; details: S. cerevisiae rad50 strain growth inhibition, stronger effect = higher value
Procedure, shortened: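 Cells are treated with compound, grown, and their growth is then scored against vehicle-only cultures of the same repair-deficient yeast strain.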

[2] = NCI Yeast Anticancer Drug Screen. Data for the mec2-1 strain (AID 157); details: S. cerevisiae mec2-1 strain, stronger effect = higher value
Procedure, shortened: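 Using mec2-1 yeast: add compound, measure growth, express inhibition versus vehicle-treated cultures.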

[3] = NCI Yeast Anticancer Drug Screen. Data for the sgs1 mgt1 strain (AID 161);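 also: 0% = growth of cultures given vehicle only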; details: S. cerevisiae sgs1 mgt1 strain, stronger effect = higher value
Procedure, shortened: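 Percent growth inhibition was derived by comparing compound-exposed mutant yeast with vehicle-exposed cultures. The strain carries alterations in DNA damage repair.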

[4] = NCI Yeast Anticancer Drug Screen. Data for the cln2 rad14 strain (AID 165);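 also: 0% = growth equal to vehicle treated cultures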; details: S. cerevisiae cln2 rad14 strain, stronger effect = higher value
Procedure, shortened: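 Yeast strain cln2 rad14, bearing defects in cell cycle control and DNA repair, serves as the test system; values reflect growth inhibition compared with vehicle.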

[5] = NCI Yeast Anticancer Drug Screen. Data for the bub3 strain (AID 167); details: S. cerevisiae bub3 mutant strain, stronger effect = higher value
Procedure, shortened: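 Part of a panel of yeast mutants defective in DNA damage repair or cell cycle regulation. Each strain is grown with compound, and inhibition is calculated relative to solvent-treated cultures.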

[6] = NCI Yeast Anticancer Drug Screen. Data for the mlh1 rad18 strain (AID 175); details: S. cerevisiae mlh1 rad18 strain growth inhibition, stronger effect = higher value
Procedure, shortened: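 Steps: expose repair-defective yeast to compound; measure growth; express inhibition against vehicle-treated controls.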

[7] = at 5.0 µM (retest, dose inferred, filed as 0.5)
[8] = at 50.0 µM (retest, dose inferred, filed as 5.0)

Measured: growth inhibition

O=c1oc2ccccc2c(O)c1C(c1ccc(OCc2ccccc2)cc1)c1c(O)c2ccccc2oc1=O
active: [2]; at 50.0 µM 86.3% | [3]; [8] 92% | [4]; [8] 94% | [5]; [8] 95%
inactive: [1]; [7] 16% | [1]; [8] 7% | [1]; at 50.0 µM 63.3% | [2]; [7] 16% | [2]; [8] 51% | [3]; [7] -33% | [3]; at 50.0 µM 65.3% | [4]; [7] -3% | [4]; at 50.0 µM 62.2% | [5]; [7] 7% | [5]; at 50.0 µM 60.2% | [6]; [7] 7% | [6]; [8] 23% | [6]; at 50.0 µM 50.9%

O=C1c2ccccc2-c2c3c(cc4ccnc1c24)OCO3
inactive: [2]; [7] 57% | [3]; [7] 50% | [4]; [7] 37% | [5]; [7] 61%
active: [1]; [7] 96% | [1]; [8] 97% | [1]; at 50.0 µM 86.2% and 86.5% | [2]; [8] 96% | [2]; at 50.0 µM 84.8% and 88.2% | [3]; [8] 96% | [3]; at 50.0 µM 86.6% and 86.2% | [4]; [8] 95% | [4]; at 50.0 µM 81.7% and 87% | [5]; [8] 95% | [5]; at 50.0 µM 87.5% and 87.3% | [6]; [7] 73% | [6]; [8] 95% | [6]; at 50.0 µM 85.8% and 88%

C[CH2][Sn]([Cl])([Cl])[CH2]C
inactive: [1]; [7] 20% and 26% | [2]; [7] 10% and 16% | [3]; [7] 12% and 21% | [3]; [8] 50% and 68% | [3]; at 50.0 µM 55.9% and 44.2% | [4]; [7] 2% and 31% | [4]; [8] 42% and 35% | [4]; at 50.0 µM 53.9% and 48.2% | [5]; [7] 17% and 11% | [5]; [8] 69% and 58% | [5]; at 50.0 µM 48.5% and 41.8% | [6]; [7] 19% and 30% | [6]; at 50.0 µM 33.9% and 23.1%
58% (inactive) and 79% (active): [1]; [8]
70.3% (active) and 68.2% (inactive): [1]; at 50.0 µM
active: [2]; [8] 75% and 85%
45% (inactive) and 81% (active): [6]; [8]
53.3% (inactive) and 77.2% (active): [2]; at 50.0 µM

O=C(CI)c1ccc[nH]1
active: [1]; [8] 99% | [1]; at 50.0 µM 99.3% | [2]; [7] 79% | [2]; [8] 99% | [2]; at 50.0 µM 99.3% | [3]; [7] 74% | [3]; [8] 99% | [3]; at 50.0 µM 99.5% | [4]; [7] 96% | [4]; [8] 99% | [4]; at 50.0 µM 99.2% | [5]; [7] 97% | [5]; [8] 97% | [5]; at 50.0 µM 99.4% | [6]; [7] 74% | [6]; [8] 97% | [6]; at 50.0 µM 99.3%
inactive: [1]; [7] 65%

CCC1CC2CCC(O2)C(C)C(=O)OC(C)CC2CCC(O2)C(C)C(=O)OC(CC)CC2CCC(O2)C(C)C(=O)OC(C)CC2CCC(O2)C(C)C(=O)O1 (centres undefined)
inactive: [1]; [7] -7% | [2]; [7] 23% | [3]; [7] -1% | [4]; [7] 25% | [4]; at 50.0 µM 66.2% | [5]; [7] -4% | [6]; [7] -15%
active: [1]; [8] 71% | [1]; at 50.0 µM 82.3% | [2]; [8] 88% | [2]; at 50.0 µM 84.5% | [3]; [8] 74% | [3]; at 50.0 µM 80.7% | [4]; [8] 79% | [5]; [8] 79% | [5]; at 50.0 µM 79.2% | [6]; [8] 85% | [6]; at 50.0 µM 73.2%

ClCc1nc2ccccc2[nH]1
inactive: [1]; [7] 10% | [2]; [7] 4% | [2]; [8] 45% | [2]; at 50.0 µM 20.5% | [3]; [7] 18% | [4]; [7] -1% | [4]; at 50.0 µM 60% | [5]; [7] -9% | [5]; [8] 1% | [5]; at 50.0 µM -31.9% | [6]; [7] 14%
active: [1]; [8] 88% | [1]; at 50.0 µM 88.7% | [3]; [8] 83% | [3]; at 50.0 µM 83.5% | [4]; [8] 77% | [6]; [8] 82% | [6]; at 50.0 µM 74.7%

CCN1CCC(O)(c2ccc(Cl)c(Cl)c2)C(C(=O)c2ccc(Cl)c(Cl)c2)C1 (centres undefined)
active: [1]; [7] 75% | [1]; [8] 99% | [1]; at 50.0 µM 99.7% | [2]; [8] 100% | [2]; at 50.0 µM 99.6% | [3]; [7] 78% | [3]; [8] 99% | [3]; at 50.0 µM 99.7% | [4]; [8] 99% | [4]; at 50.0 µM 98.9% | [5]; [7] 71% | [5]; [8] 98% | [5]; at 50.0 µM 98.8% | [6]; [8] 99% | [6]; at 50.0 µM 99.6%
inactive: [2]; [7] 57% | [4]; [7] 60% | [6]; [7] 54%

C/C=C(\C)C(=O)OC1C(C)=C2C(C1OC(=O)CCCCC)C(C)(OC(C)=O)CC(OC(=O)CCC)C1(O)C2OC(=O)C1(C)O (centres undefined)
inactive: [1]; [7] 26% | [2]; [7] 15% | [3]; [7] 20% | [4]; [7] 34% | [5]; [7] 17% | [6]; [7] 34% | [6]; at 50.0 µM 67.6%
active: [1]; [8] 85% | [1]; at 50.0 µM 77.6% | [2]; [8] 86% | [2]; at 50.0 µM 83.5% | [3]; [8] 91% | [3]; at 50.0 µM 74.8% | [4]; [8] 95% | [4]; at 50.0 µM 82.6% | [5]; [8] 92% | [5]; at 50.0 µM 73.4% | [6]; [8] 87%
